GLP1R cytotox = qHTS of GLP-1 Receptor Inverse Agonists: Cytotox Screen; HEK293 cAMP-luciferase reporter cells, luminescence, 24 h; Potency, µM (series often up to 38.3 µM), inactives show top-dose activity change, negative = inhibition, actives largely listed as inhibitors; 0.13% of 410,000 active;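 further: loss of luciferase light is scored as toxicity; potency means the concentration at half of the fitted maximal effect; on the % scale 0 is the no-effect control and ±100 the full control effect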
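Luminescence readout: signal drop marks cytotoxicity. Plated cells grew 12 h at 37 °C, 5% CO2, received 23 nL compound for 24 h, then got luciferase reagent, read after 12 min at RT.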
rTrxR1 inhibitor = qHTS Assay for Inhibitors of Mammalian Selenoprotein Thioredoxin Reductase 1 (TrxR1): qHTS | Thioredoxin reductase 1, cytoplasmic (Rattus norvegicus), O89049 | recombinant rTrxR1, NADPH fluorescence consumption, selenite substrate | Potency, µM (titrated, usually from 114 µM), for inactives: at the highest dose activity change, negative = inhibition, hits mostly inhibitors | 1% of 390,000 active; further: potency means the concentration at half of the fitted maximal effect; on the % scale 0 is the no-effect control and ±100 the full control effect; nearly all actives have a fitted effect of over 65% in size
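Rat TrxR1 (90 nM in the dispensed reagent) was pre-reduced with 400 uM NADPH for 5 min at room temperature, then incubated with compound for 15 min. After 400 uM selenite was added, NADPH fluorescence (Ex 340/Em 450 nm) was followed for 8 min.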
TrxR1 substrate = qHTS Assay for Substrates of Mammalian Selenoprotein Thioredoxin Reductase 1 (TrxR1): qHTS | Thioredoxin reductase 1, cytoplasmic (Rattus norvegicus), O89049 | purified TrxR1 substrate turnover, NADPH consumption readout | Potency, µM (doses to about 114 µM), inactives show at the highest dose activity change, negative = substrate turnover | 0.01% of 390,000 active | AID 588456, 2011; further: potency means the concentration at half of the fitted maximal effect; on the % scale 0 is the no-effect control and ±100 the full control effect; nearly all actives have a fitted effect of over 50% in size
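Rat TrxR1, dispensed at 90 nM, was prereduced with 400 uM NADPH (final) for 5 min at ~22 deg C, then incubated with compound 15 min before 400 uM selenite. A first-read NADPH fluorescence drop versus no-compound background flagged substrates.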
GLP-1R agonist = qHTS of GLP-1 Receptor Agonists; Glucagon-like peptide 1 receptor (Homo sapiens), P43220; HEK293 GLP-1R CRE-luciferase, luminescence, 4-6 h; cells express a hypersensitive GLP-1R form; Potency, µM (series often up to 45.6 µM), without a hit: at the top dose activation, actives largely listed as activators; 0.007% of 380,000 active; AID 624172, 2012; further: potency means the concentration at half of the fitted maximal effect; % of control where 0% means no effect
GLP1R inv ag = qHTS of GLP-1 Receptor Inverse Agonists (Inhibition Mode) | Glucagon-like peptide 1 receptor (Homo sapiens), P43220 | HEK293 GLP-1R CRE-luciferase, luminescence, 24 h; GLP-1R form is constitutively active | Potency, µM (doses to about 38.3 µM), inactives show at the top dose activity change, negative = inhibition, actives largely listed as inhibitors | 1.6% of 410,000 active; further: potency means the concentration at half of the fitted maximal effect; on the % scale 0 is the no-effect control and ±100 the full control effect; nearly all actives have a fitted effect of over 55% in size
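Luminescence readout: a drop in cAMP-driven luciferase signal flags inverse agonism at a constitutively active GLP-1R stably expressed in HEK293. Compound exposure lasted 24 hr at 37 deg C, 5% CO2.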
mIDH1 inhibitor = qHTS for Inhibitors of mutant isocitrate dehydrogenase 1 (IDH1): qHTS. Potency, µM (highest dose often 76.6 µM), inactives show at the highest dose activity change, negative = inhibition, usual class: inhibitors. Isocitrate dehydrogenase [NADP] cytoplasmic (Homo sapiens), O75874. IDH1-R132H enzyme, NADPH consumption, diaphorase/resazurin fluorescence. 0.093% of 390,000 active. AID 602179, 2012; further: potency means the concentration at half of the fitted maximal effect; on the % scale 0 is the no-effect control and ±100 the full control effect; nearly all actives have a fitted effect of over 65% in size
Target sequence (O75874 whole entry R132H, stated change not applied): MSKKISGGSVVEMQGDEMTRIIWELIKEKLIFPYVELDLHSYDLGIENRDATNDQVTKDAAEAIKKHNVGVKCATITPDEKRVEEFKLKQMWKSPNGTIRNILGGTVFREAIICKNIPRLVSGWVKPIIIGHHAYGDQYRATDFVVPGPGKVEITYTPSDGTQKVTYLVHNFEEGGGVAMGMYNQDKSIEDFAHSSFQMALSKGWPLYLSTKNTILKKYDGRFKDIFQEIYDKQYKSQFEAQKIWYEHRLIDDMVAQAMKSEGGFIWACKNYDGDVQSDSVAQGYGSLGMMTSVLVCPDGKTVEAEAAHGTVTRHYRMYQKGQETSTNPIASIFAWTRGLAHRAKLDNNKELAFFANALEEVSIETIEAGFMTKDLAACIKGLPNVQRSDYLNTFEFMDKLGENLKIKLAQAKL
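IDH1-R132H (0.5 ug/mL dispensed) in pH 7.5 Tris buffer was preincubated 30 min with compound, then given a substrate mix of 0.016 mM NADPH and 2 mM alpha-KG for 80 min at room temperature; remaining NADPH was read by diaphorase/resazurin fluorescence.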
IDH1 autofl = qHTS for Inhibitors of mutant isocitrate dehydrogenase 1 (IDH1): Cherrypicks Autofluorescence Interference; shares compounds with mIDH1 inhibitor; Resorufin detection reagent fluorescence interference, cell-free; inhibition of signal, % at 51.2 µM; 750 tested, under 10 active; AID 623980, 2012;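 further: 0% = wells with normal resorufin and full inhibition = wells lacking resorufin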
WT IDH1 inh = qHTS for Inhibitors of mutant isocitrate dehydrogenase 1 (IDH1): Cherrypicks in WT IDH1. 9% of 750 active. WT IDH1 enzyme, NADPH diaphorase/resazurin fluorescence. Potency, µM (titrated, usually from 115 µM), without a hit: at the highest dose activity change, negative = inhibition, most hits filed as inhibitors. shares compounds with mIDH1 inhibitor. AID 623995, 2012;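 further: potency means the concentration at half of the fitted maximal effect; 0% = full WT IDH1 enzyme control and full inhibition = no enzyme wells; nearly all actives have a fitted effect of over 55% in size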
Target sequence (O75874 whole entry, looked up): as the sequence (O75874 whole entry R132H, stated change not applied) above, with H132R counted along it
IDH1 R132H conf = qHTS for Inhibitors of mutant isocitrate dehydrogenase 1 (IDH1): Confirmation of Cherrypicks; shares compounds with mIDH1 inhibitor; IDH1 R132H enzyme, NADPH diaphorase/resazurin fluorescence; Potency, µM (doses to about 76.6 µM), for the others: top-dose activity change, negative = inhibition, most hits filed as inhibitors; 83% of 750 active; AID 624002, 2012; further: potency means the concentration at half of the fitted maximal effect; nearly all actives have a fitted effect of over 50% in size
Active calls of the source: *; [ ] = dose if it differs, or a comment. Shown are actives, neighbours in structure and some others; about 2.7% of the full set was active somewhere. The call rests on the fitted dose curve; in most records, active means well fitted curve in the direction sought with a large enough effect; inconclusive means small, poorly fitted or top-dose-only effect, or another doubt; inactive means no such curve, though single readings can be large; an effect the other way counts as inactive or inconclusive.

Screening COc1ccc(-c2noc(CCC(=O)O)n2)cc1 returned GLP1R cytotox 2.2%, rTrxR1 inhibitor -4.0%, TrxR1 substrate -14.5%, GLP-1R agonist -2.0%, GLP1R inv ag 19.0% and mIDH1 inhibitor 3.9%.
For Cc1[nH]c2ccccc2c1CCN(Cc1cccnc1)C(=S)Nc1ccc(F)cc1 the results were GLP1R cytotox 1.6%, rTrxR1 inhibitor -17.3%, TrxR1 substrate -12.3%, GLP-1R agonist 1.3%, GLP1R inv ag inconclusive and mIDH1 inhibitor -5.8%.
`C/C(=N\NC(N)=S)c1cc(-c2ccccc2)c(-c2ccccc2)s1` gave GLP1R cytotox -17.4%, rTrxR1 inhibitor -3.6%, TrxR1 substrate 3.1%, GLP-1R agonist 23.1%, GLP1R inv ag inconclusive, mIDH1 inhibitor inconclusive, IDH1 autofl 0.0, WT IDH1 inh 1.0% and IDH1 R132H conf inconclusive.
For Cc1ccc(C2c3c(-c4ccccc4O)n[nH]c3C(=O)N2Cc2ccncc2)cc1 (stereo unspecified) the results were GLP1R cytotox -40.7%, rTrxR1 inhibitor -4.2%, TrxR1 substrate -1.1%, GLP-1R agonist 0.2%, GLP1R inv ag 0.0%, mIDH1 inhibitor inconclusive, IDH1 autofl 2.0, WT IDH1 inh 4.4% and IDH1 R132H conf 35.5µM*.
`Cc1ccc2c(c1)c(N=NC(N)=S)c(O)n2Cc1ccccc1` gave GLP1R cytotox inconclusive, rTrxR1 inhibitor 9.9%[57.1 µM], TrxR1 substrate 12.5%[57.1 µM], GLP-1R agonist 7.8%, GLP1R inv ag -3.8% and mIDH1 inhibitor 1.4%.
For CCN(CC)c1ccc(NC(=O)C2CCN(c3nnc(-n4cccc4)s3)CC2)c(C)c1 the results were GLP1R cytotox -16.1%, rTrxR1 inhibitor 3.8%, TrxR1 substrate 0.3%, GLP-1R agonist -0.3%, GLP1R inv ag -23.6% and mIDH1 inhibitor -9.4%.
`CCc1ccc(OCCn2c(C3CC(=O)N(Cc4ccc(F)cc4)C3)nc3ccccc32)cc1` (stereo unspecified) gave GLP1R cytotox -25.5%, rTrxR1 inhibitor 7.8%, TrxR1 substrate -4.7%, GLP1R inv ag inconclusive, mIDH1 inhibitor inconclusive, IDH1 autofl -3.8, WT IDH1 inh -8.0% and IDH1 R132H conf inconclusive.
`O=C1c2[nH]nc(-c3ccccc3O)c2C(c2cccc(Br)c2)N1Cc1ccncc1` (stereo unspecified) gave GLP1R cytotox inconclusive, rTrxR1 inhibitor 5.2%, TrxR1 substrate -3.8%, GLP1R inv ag 12.6µM*, mIDH1 inhibitor inconclusive, IDH1 autofl -2.6, WT IDH1 inh -2.8% and IDH1 R132H conf 25.1µM*.

From PubChem BioAssay
